Most compounds without a hit are left out; they make up all but 3.4% or so of the library.
MEKK2 mut-MEK5 – MEK5 binding signal on mutant MEKK2 PB1, primary screen, biochemical, multiplex bead flow cytometry, Alexa488-MEK5. percent response, % at 10 µM. 290,000 compounds, 0.35% hits. Alexa488-MEK5 binding to MEKK2 mutant; in the data active means percent response above about 24%, passing the limit was not always enough
MEKK3 PB1 HTS – modulators of MEKK3-MEK5 PB1 binding, primary screen, biochemical, wildtype MEKK3, multiplex bead flow cytometry, Alexa488-MEK5 | 290,000 compounds, 1.4% hits | binding response (% of control), % at 10 µM | bead-based flow cytometry, Alexa488-MEK5 binding to MEKK3; actives lie on both sides; 0 = blocked by unlabeled MEK5, 100 = vehicle | Mitogen-activated protein kinase kinase kinase 3 (Homo sapiens), Q99759;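 active means binding response more than 3 SD above or below the average of its plate-row segment, actives on both sides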;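 further: Alexa488 bead fluorescence after subtracting the streptavidin-only scavenger bead signal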
Target sequence (Q99759 whole entry, looked up): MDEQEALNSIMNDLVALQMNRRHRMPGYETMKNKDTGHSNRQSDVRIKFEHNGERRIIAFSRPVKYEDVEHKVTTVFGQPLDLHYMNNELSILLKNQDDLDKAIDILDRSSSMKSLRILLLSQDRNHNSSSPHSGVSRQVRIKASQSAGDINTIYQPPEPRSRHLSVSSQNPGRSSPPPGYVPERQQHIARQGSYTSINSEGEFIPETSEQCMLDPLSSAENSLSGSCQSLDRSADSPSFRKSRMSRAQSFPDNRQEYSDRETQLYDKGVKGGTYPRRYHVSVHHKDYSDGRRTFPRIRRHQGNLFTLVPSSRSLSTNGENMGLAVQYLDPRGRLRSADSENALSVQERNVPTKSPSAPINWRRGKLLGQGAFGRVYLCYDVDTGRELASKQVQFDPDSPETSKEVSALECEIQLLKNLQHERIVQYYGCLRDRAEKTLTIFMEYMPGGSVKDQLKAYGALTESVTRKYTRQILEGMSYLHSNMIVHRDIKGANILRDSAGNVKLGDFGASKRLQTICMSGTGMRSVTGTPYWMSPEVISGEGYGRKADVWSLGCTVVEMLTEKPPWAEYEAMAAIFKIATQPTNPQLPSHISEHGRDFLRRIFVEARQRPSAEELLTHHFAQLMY
ANO1 block – TMEM16A chloride channel inhibitors, primary screen, cell-based, HTS; HEK293 TMEM16A/YFP iodide influx fluorescence, ionomycin; normalized B-score (activity score, 25-100; higher = stronger inhibition) at 10 µM; 310,000 compounds, 1.2% hits; AID 588511, 2011;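 active means ratio plate-corrected score three or more library SD toward inhibition, starting fluorescence score within five deviations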;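 further: score derived from kinetic fluorescence span divided by baseline fluorescence per well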
MEKK2 WT-MEK5 – modulators of MEK5 binding to wildtype MEKK2, primary screen, biochemical, multiplex bead flow cytometry, Alexa488-MEK5; binding response (% of control), % at 10 µM; AID 1531, 2009; Alexa488-MEK5 binding to MEKK2 WT; actives lie on both sides; 290,000 compounds, 1.1% hits; in the data active means binding response below about 67% or above about 130%
NTR1 agonist – agonists of human NTR1, primary screen, imaging, U2OS cells, beta-arrestin-GFP, high content | Neurotensin receptor type 1 (Homo sapiens), P30989 | NTR1-U2OS beta-arrestin-GFP spot imaging, agonist mode | activation, % at 20 µM | 330,000 compounds, 0.17% hits;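 active means activation at or above 40% of the spot to cytoplasm intensity ratio, with at least 20 cells analyzed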
ANO1 activ – TMEM16A chloride channel activators or potentiators, primary screen, cell-based, HTS | Anoctamin-1 (Mus musculus), Q8BHY3 | AID 623877, 2012 | B-score at 10 µM | 340,000 compounds, 0.3% hits | HEK293 TMEM16A/YFP-H148Q/I152L, iodide quench fluorescence; stronger effect = lower value;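 active means fluorescence-ratio B-score plate-corrected deviation score at least 3 library SD below zero, with starting fluorescence score within 5 deviations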;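 further: channel opened by trigger with iodide after compound preincubation; score built on the fluorescence ratio of max minus min over baseline; more negative score means more quench and so TMEM16A activation or potentiation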
TMEM16A reconf – TMEM16A chloride channel inhibitors, confirmation, cell-based, re-confirmation; HEK293 TMEM16A/YFP-H148Q, iodide quench fluorescence; ionomycin added to raise cell calcium; 2,300 compounds, 39% hits; shares compounds with ANO1 block; inhibition, % at 10 µM;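 active means mean duplicate percent inhibition, scaled so buffer wells are 0 and the reference blocker 100, over three buffer SD above buffer mean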
TMEM16A Ca cntr – calcium mobilization in TMEM16A/YFP HEK293 cells, confirmation, counter-screen for TMEM16A inhibitor project | shares compounds with ANO1 block | Fluo4 calcium mobilization | calcium response (% of ionomycin), % at 10 µM | 2,300 compounds, 2% hits | AID 652231, 2013;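 active means duplicate-averaged calcium signal over 20% of the ionomycin maximum, relative to buffer baseline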;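 further: each well's signal is peak minus trough fluorescence divided by its pre-addition baseline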
YFP-HEK293 quench – iodide YFP quench changes in parental YFP-HEK293, counter-screen for TMEM16A inhibitor project, cell-based | shares compounds with ANO1 block | ionomycin | YFP ratio F(max-min)/F0 at 10 µM | 2,300 tested, under 10 active;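 active means yellow fluorescent protein signal ratio exceeding the buffer control mean by over 5 SD of those controls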;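 further: ratio is mean of duplicate wells from kinetic YFP trace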
ClC-1 inh – ClC-1 chloride channel inhibition, selectivity assay for TMEM16A inhibitor project, cell-based, voltage-dependent ClC-1; ratio percent, % at 10 µM; CHO ClC-1-YFP, iodide influx fluorescence quench; iodide control reads 0, buffer control 100; 2,300 tested, under 10 active; shares compounds with ANO1 block;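 active means duplicate-mean ratio percent above the mean of iodide-only control wells, which defines zero, plus 5 of their SD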;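 further: higher percent means stronger block of ClC-1 iodide influx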
Hits are given with their value; i = inactive; nt = no result given.

SMILES	MEKK2 mut-MEK5	MEKK3 PB1 HTS	ANO1 block	MEKK2 WT-MEK5	NTR1 agonist	ANO1 activ	TMEM16A reconf	TMEM16A Ca cntr	YFP-HEK293 quench	ClC-1 inh
COc1ccc(S(=O)(=O)C(C#N)c2nc3ccccc3nc2N2CCCC(C)C2)cc1 (stereo unspecified)	i	i	100	i	i	i	56.0%	i	i	i
Cc1ccsc1/C=N/NC(=O)Cn1nc(C)c([N+](=O)[O-])c1C	i	i	i	i	i	i	nt	nt	nt	nt
O=C(c1ccc2c(c1)OCO2)C1CCCN(Cc2ccc(OC(F)F)cc2)C1 (stereo unspecified)	i	i	25	i	i	i	21%	i	i	i
CCOc1ccc(-n2ccnc2SCC(=O)NCc2ccc3c(c2)OCO3)cc1	i	i	100	i	i	i	20%	i	i	i
O=C(c1ccco1)N1CCN(CC(O)COc2ccc(Br)cc2)CC1 (stereo unspecified)	i	i	i	i	i	i	nt	nt	nt	nt
Cc1cccc2sc(NC(=O)CN(C)S(=O)(=O)c3ccc(Br)s3)nc12	i	i	100	i	i	i	i	i	i	i
O=[N+]([O-])c1cc(S(=O)(=O)N2CCCCC2)ccc1NCCCN1CCOCC1	i	i	i	i	i	i	nt	nt	nt	nt
CC(C)(C)NC(=O)C(=O)NCCC1=CCCCC1	i	i	i	i	i	i	nt	nt	nt	nt
O=C(CCCN1C(=O)/C(=C\c2cccc(Br)c2)SC1=S)Nc1cccnc1	i	i	i	i	i	i	nt	nt	nt	nt
Cc1c(C(=O)Nc2ccc3c(c2)OCCO3)sc2nc(-c3ccccc3)cn12	i	i	25	i	i	i	16.5%	i	i	i
Cn1sccc1=O	nt	nt	i	nt	i	i	nt	nt	nt	nt
N#C/C(=C/c1ccc(N2CCCCC2)cc1)c1cccc(F)c1	i	i	i	i	i	i	nt	nt	nt	nt
CCN(CC)CCN(C(=O)c1ccc([N+](=O)[O-])cc1)c1nc2c(OC)cccc2s1	i	i	i	i	i	i	nt	nt	nt	nt
Cc1cc(=O)oc2cc(NC(=O)c3cc([N+](=O)[O-])ccc3N3CCOCC3)ccc12	i	i	i	i	i	i	nt	nt	nt	nt
C/C=C1\COC(C(=O)NCc2ccccc2)(C(F)(F)F)C=C1C=C(C)C (stereo unspecified)	i	i	100	i	i	i	i	i	i	i
NC(=O)C1CCN(C2=C(Cl)C(=O)c3ccccc3C2=O)CC1	i	i	100	i	i	i	28.5%	i	i	i
CCOC1=NC(=C(c2ccccc2)c2ccccc2)OC1=O	nt	nt	nt	nt	nt	i	nt	nt	nt	nt
CCOC(=O)c1c(S(=O)(=O)NCc2ccc(OC)cc2)c(C)n(C)c1C	i	i	i	i	i	i	nt	nt	nt	nt
CCn1c(CCNC(=O)c2cccs2)nnc1SCC(=O)Nc1ccc(Cl)cc1	i	i	25	i	i	i	i	i	i	i
CCN1C=C(Cc2ccc(F)cc2)C2=C(C1)C(c1ccc(F)cc1)C(C#N)=C(N)O2 (stereo unspecified)	i	i	25	i	i	i	i	i	i	i
Brc1ccc(C2NCCS2)cc1 (stereo unspecified)	i	i	i	i	i	i	nt	nt	nt	nt

Screening results deposited in PubChem by several laboratories.
